# Test results reported in ChEMBL document CHEMBL4513146, “CO-ADD screening of Karazin Kharkiv National University (Ukraine) compounds”.
# Potency and affinity values are given separately.
# System: Candida albicans
# Conditions: Concentration 32 ug.mL-1; ASSAY_TEST Inhibition of Fungal Growth; detection method Absorption (OD530)
row,Structure (SMILES),Inhibition
1,COc1cccc(-n2ccn3c(SCC(=O)c4ccc(OC)c(OC)c4)nnc3c2=O)c1,4.83%
2,COc1ccc(N(Cc2ccc(C)cc2)S(=O)(=O)c2ccc3nnc(C)n3c2)cc1,4.08%
3,Cc1cc(C)c(NC(=O)Cn2nc3ccc(-c4ccc(C)c(C)c4)nn3c2=O)c(C)c1,0.76%
4,CCOC(=O)c1ccccc1NC(=O)CSc1nc2ccccc2n2c(C(C)C)nnc12,1.73%
5,CC(C)CCn1c(=O)c2sccc2n2c(=O)n(CC(N)=O)nc12,-1.13%
6,CN(C(=O)Cn1nc2n(Cc3ccco3)c(=O)c3sccc3n2c1=O)c1ccccc1,2.07%
7,COc1ccc(NC(=O)Cn2nc3ccc(-c4ccc(C)c(C)c4)nn3c2=O)cc1OC,32.8%
8,COc1ccc(NC(=O)Cn2nc3c(Sc4ccccc4)nccn3c2=O)cc1OC,1.58%
9,O=C(CCc1nnc2c(N3CCCCC3)nc3ccccc3n12)NCc1ccccc1Cl,4.01%

# System: Cryptococcus neoformans
# Conditions: Concentration 32 ug.mL-1; ASSAY_TEST Inhibition of Fungal Growth; detection method Resazurin; Absorption (OD600-OD570); plate type 384well; NBS; CORNING #3640
row,Structure (SMILES),Inhibition
1,CCOc1ccccc1NC(=O)Cn1nc2c(Sc3cccc(C)c3)nccn2c1=O,-13.32%
2,N#CCSc1nnc2c(=O)n(-c3ccc(Br)cc3)ccn12,-7.07%
3,Cc1ccc(CN(c2ccc3c(c2)OCO3)S(=O)(=O)c2ccc3nnc(C)n3c2)cc1,-2.21%
4,O=C(CSc1nc2ccccc2n2cnnc12)Nc1ccc2c(c1)OCCO2,-3.4%
5,O=C(Cn1nc2ccc(C(=O)NCc3ccccc3)cn2c1=O)Nc1ccc(Br)cc1,-19.25%
6,CCOc1ccc(-n2ccn3c(SCC(N)=O)nnc3c2=O)cc1,-5.27%
7,CCOc1ccccc1CNC(=O)CCc1nnc2ccc(-c3ccc(C)cc3)nn12,-5.38%
8,CCOC(=O)c1ccc(NC(=O)Cn2nc3ccc(S(=O)(=O)C(C)(C)C)nn3c2=O)cc1,-19.66%
9,Cc1cccc(NC(=O)Cn2nc3c4cc(-c5ccc(Cl)cc5)nn4ccn3c2=O)c1C,-23.15%
10,COc1ccc(OC)c(NC(=O)Cn2nc3ccc(SCc4ccc(Cl)cc4)nn3c2=O)c1,-22.41%
11,CC(C)Sc1ccc2nn(CC(=O)Nc3ccc(Cl)cc3F)c(=O)n2n1,-18.57%
12,Cc1ccc(Cn2c(=O)c3ccccc3n3c(=O)n(CC(=O)Nc4ccc5c(c4)OCCO5)nc23)cc1,-21.97%
13,CCc1cccc(C)c1NC(=O)Cn1nc2ccc(SCc3ccc(Cl)cc3)nn2c1=O,-13.19%
14,Cc1cc2nn(CC(=O)Nc3ccc(F)cc3F)c(=O)n2c(Nc2ccc(F)c(C)c2)n1,-8.52%
15,Cc1cc(C)c(NC(=O)Cn2nc3ccc(SCc4ccc(Cl)cc4)nn3c2=O)c(C)c1,-25.9%
16,CC1CCCN(c2nccn3c(=O)n(CC(=O)Nc4ccc5c(c4)OCO5)nc23)C1 (stereo not drawn),-11.4%
17,Cc1ccc(NC(=O)Cn2nc3c(Oc4ccccc4Cl)nccn3c2=O)cc1F,-9.07%
18,CCOC(=O)c1ccc(NC(=O)Cn2nc3ccc(SC(C)(C)C)nn3c2=O)cc1,-37.99%
19,Cc1cccc(C)c1NC(=O)CSc1nc2ccccc2n2c(C)nnc12,-4.49%
20,COc1cc(NC(=O)C(C)Sc2nnc3c(=O)n(-c4ccc(F)cc4)ccn23)cc(OC)c1 (stereo not drawn),-7.14%

row,Structure (SMILES),Inhibition
1,Cc1ccc(N(CC(=O)OC(C)(C)C)S(=O)(=O)c2ccc3nnc(C)n3c2)cc1,-16.68%
2,COc1ccc(NC(=O)Cn2nc3c(Sc4ccccc4)nccn3c2=O)cc1Cl,2.33%
3,NC(=O)CSc1nnc2c(=O)n(-c3ccc(F)cc3)ccn12,-6.51%
4,Cn1c(=O)c2ccc(C(=O)NC3CCCC3)cc2n2c(SCC(=O)Nc3cc(F)ccc3F)nnc12,-19.18%
5,Cc1ccc(C)c(Cn2nc3n(CCC(C)C)c(=O)c4sccc4n3c2=O)c1,-24.6%
6,COc1cccc(NC(=O)Cn2nc3c4c5c(sc4ncn3c2=O)CCCC5)c1,-22.51%
7,Cc1ccc(Oc2nccn3c(=O)n(CC(=O)Nc4ccc(Br)cc4)nc23)cc1,-16.67%
8,CC(C)Cn1c(=O)c2ccc(C(=O)NC3CCCCC3)cc2n2c(=O)n(CC#N)nc12,-19.28%
9,Cc1ccc(Oc2nccn3c(=O)n(CC(=O)NCc4cccs4)nc23)cc1,-8.11%
10,Cc1nnc2ccc(S(=O)(=O)N(Cc3cccc(Cl)c3)c3ccc(F)cc3)cn12,-6.34%
11,COc1cccc(-n2ccn3c(SCC(=O)c4ccc(OC)c(OC)c4)nnc3c2=O)c1,-8.41%
12,COc1ccc(N(Cc2ccc(C)cc2)S(=O)(=O)c2ccc3nnc(C)n3c2)cc1,-1.52%
13,Cc1cc(C)c(NC(=O)Cn2nc3ccc(-c4ccc(C)c(C)c4)nn3c2=O)c(C)c1,-13.99%
14,CCOC(=O)c1ccccc1NC(=O)CSc1nc2ccccc2n2c(C(C)C)nnc12,-19.92%
15,CC(C)CCn1c(=O)c2sccc2n2c(=O)n(CC(N)=O)nc12,-22.72%
16,CN(C(=O)Cn1nc2n(Cc3ccco3)c(=O)c3sccc3n2c1=O)c1ccccc1,-9.74%
17,COc1ccc(NC(=O)Cn2nc3ccc(-c4ccc(C)c(C)c4)nn3c2=O)cc1OC,-43%
18,COc1ccc(NC(=O)Cn2nc3c(Sc4ccccc4)nccn3c2=O)cc1OC,-22.41%
19,O=C(CCc1nnc2c(N3CCCCC3)nc3ccccc3n12)NCc1ccccc1Cl,-16.16%
